# Data as given in PubChem BioAssay (NCI).
# Compounds without any hit were thinned out: in the full panel of roughly 79,000, 15% have a hit. Values without a mark were called inactive. Active and inactive are the calls of the source. No stated cut-off is given here; in the data, active means growth inhibition above about 70%; inactive means the rest.
# Tests used:
# [1] = NCI Yeast Anticancer Drug Screen. Data for the rad52 strain (AID 147);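 further: 0% = growth of vehicle-treated control cultures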; conditions: S. cerevisiae rad52 mutant growth inhibition, stronger effect = higher value
# How it was run: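 Compounds are applied to a genetically defined yeast strain lacking normal DNA damage repair, and inhibition of growth is expressed relative to cultures given vehicle only.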
# [2] = NCI Yeast Anticancer Drug Screen. Data for the wt1 strain (AID 149);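 further: 0% = growth of vehicle-treated wt1 cultures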; conditions: S. cerevisiae wt1 strain (SPY 50644) growth inhibition, stronger effect = higher value
# How it was run: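 Compounds are added to wt1 yeast cultures. Growth is then measured. Inhibition is expressed relative to vehicle-treated controls.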
# [3] = NCI Yeast Anticancer Drug Screen. Data for the rad50EPP+ strain (AID 151);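 further: 0% = growth of vehicle-treated control cultures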; conditions: S. cerevisiae rad50 mutant strain, stronger effect = higher value
# How it was run: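 Compounds were applied to the rad50EPP+ yeast strain, which bears a defined DNA repair alteration, and growth inhibition was determined relative to vehicle-treated cultures.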
# [4] = NCI Yeast Anticancer Drug Screen. Data for the mgt1 strain (AID 153); conditions: S. cerevisiae mgt1 mutant growth inhibition, stronger effect = higher value
# How it was run: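 Strain: mgt1 yeast, one of a set carrying defined DNA damage repair or cell cycle control alterations. Compound-treated growth compared with vehicle.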
# [5] = NCI Yeast Anticancer Drug Screen. Data for the rad50 strain (AID 155);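 further: 0% = growth of vehicle-only cultures of the same strain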; conditions: S. cerevisiae rad50 strain growth inhibition, stronger effect = higher value
# How it was run: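 Inhibition values express reduced yeast growth in compound-treated cultures relative to vehicle-treated controls.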
# [6] = NCI Yeast Anticancer Drug Screen. Data for the mec2-1 strain (AID 157); conditions: S. cerevisiae mec2-1 strain, stronger effect = higher value
# How it was run: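 Strain: mec2-1 (DNA repair/cell cycle alteration). Compound exposure, then growth measured; inhibition expressed relative to vehicle.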
# [7] = NCI Yeast Anticancer Drug Screen. Data for the rad14 strain (AID 159);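 further: 0% = growth of vehicle-treated control cultures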; conditions: S. cerevisiae rad14 strain growth inhibition, stronger effect = higher value
# How it was run: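 A mutant yeast strain defective in DNA damage repair is treated with compound; inhibition of its growth is scored against untreated, vehicle-exposed cultures.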
# [8] = NCI Yeast Anticancer Drug Screen. Data for the sgs1 mgt1 strain (AID 161);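 further: 0% = growth of cultures given vehicle only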; conditions: S. cerevisiae sgs1 mgt1 strain, stronger effect = higher value
# How it was run: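 Genetically altered yeast, compound exposure, growth inhibition relative to vehicle.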
# [9] = NCI Yeast Anticancer Drug Screen. Data for the CLN2oe strain (AID 163);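 further: 0% = growth of vehicle-only control cultures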; conditions: S. cerevisiae CLN2oe strain, stronger effect = higher value
# How it was run: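 Growth of a genetically modified yeast strain is measured after compound exposure and compared with cultures given vehicle alone.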
# [10] = NCI Yeast Anticancer Drug Screen. Data for the cln2 rad14 strain (AID 165);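 further: 0% = growth equal to vehicle treated cultures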; conditions: S. cerevisiae cln2 rad14 strain, stronger effect = higher value
# How it was run: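 Compounds are applied to the cln2 rad14 yeast strain, and growth is then compared with that of vehicle-treated cultures to give inhibition.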
# [11] = NCI Yeast Anticancer Drug Screen. Data for the bub3 strain (AID 167); conditions: S. cerevisiae bub3 mutant strain, stronger effect = higher value
# How it was run: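 Steps: expose the mutant yeast strain to compound; grow alongside vehicle-treated cultures; measure growth; express inhibition against the vehicle cultures.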
# [12] = NCI Yeast Anticancer Drug Screen. Data for the wt2 strain (AID 169);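 further: 0% = growth of vehicle-treated yeast cultures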; conditions: S. cerevisiae wt2 strain growth inhibition, stronger effect = higher value
# How it was run: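 This strain belongs to a panel of yeast strains with defined genetic alterations in DNA damage repair or cell cycle control. Compounds are applied, and growth inhibition is measured against vehicle-treated cultures.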
# [13] = NCI Yeast Anticancer Drug Screen. Data for the mlh1 strain (AID 171);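 further: 0% = growth of vehicle-treated control cultures of the same strain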; conditions: S. cerevisiae mlh1 strain growth inhibition, stronger effect = higher value
# How it was run: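 Growth of the mutant yeast strain after compound exposure, expressed as inhibition relative to vehicle-only controls.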
# [14] = NCI Yeast Anticancer Drug Screen. Data for the sgs1 strain (AID 173);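 further: 0% = growth of vehicle-only control cultures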; conditions: S. cerevisiae sgs1 mutant, stronger effect = higher value
# How it was run: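 Growth of a yeast strain bearing a defined genetic alteration is measured after compound treatment. Inhibition is expressed relative to vehicle-only controls.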
# [15] = NCI Yeast Anticancer Drug Screen. Data for the mlh1 rad18 strain (AID 175); conditions: S. cerevisiae mlh1 rad18 strain growth inhibition, stronger effect = higher value
# How it was run: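 Read-out is yeast growth inhibition, calculated against vehicle-only controls. The compound was applied to a strain engineered with DNA damage repair alterations.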
# [16] = at 5.0 µM (retest, dose inferred, filed as 0.5)
# [17] = at 50.0 µM (retest, dose inferred, filed as 5.0)
smiles,measurement,setting,value
Cc1ccc(CSC(N)=Nc2ccccc2)cc1C,growth inhibition,[1]; at 1.2 µM,20%
same,growth inhibition,[1]; at 3.7 µM,21%
same,growth inhibition,[1]; at 11.0 µM,21%
same,growth inhibition,[1]; at 33.0 µM,24%
same,growth inhibition,[1]; at 100.0 µM,30%
same,growth inhibition,[2]; at 1.2 µM,3%
same,growth inhibition,[2]; at 3.7 µM,13%
same,growth inhibition,[2]; at 11.0 µM,0%
same,growth inhibition,[2]; at 33.0 µM,4%
same,growth inhibition,[2]; at 100.0 µM,21%
same,growth inhibition,[3]; at 1.2 µM,4%
same,growth inhibition,[3]; at 3.7 µM,12%
same,growth inhibition,[3]; at 11.0 µM,11%
same,growth inhibition,[3]; at 33.0 µM,4%
same,growth inhibition,[3]; at 100.0 µM,15%
same,growth inhibition,[4]; at 1.2 µM,6%
same,growth inhibition,[4]; at 3.7 µM,-1%
same,growth inhibition,[4]; at 11.0 µM,-8%
same,growth inhibition,[4]; at 33.0 µM,14%
same,growth inhibition,[4]; at 100.0 µM,81% (active)
same,growth inhibition,[5]; at 1.2 µM,9%
same,growth inhibition,[5]; at 3.7 µM,5%
same,growth inhibition,[5]; [16],5%
same,growth inhibition,[5]; at 11.0 µM,14%
same,growth inhibition,[5]; at 33.0 µM,22%
same,growth inhibition,[5]; [17],40%
same,growth inhibition,[5]; at 50.0 µM,61.5%
same,growth inhibition,[5]; at 100.0 µM,30%
same,growth inhibition,[6]; at 1.2 µM,-3%
same,growth inhibition,[6]; at 3.7 µM,10%
same,growth inhibition,[6]; [16],-11%
same,growth inhibition,[6]; at 11.0 µM,-11%
same,growth inhibition,[6]; at 33.0 µM,1%
same,growth inhibition,[6]; [17],-22%
same,growth inhibition,[6]; at 50.0 µM,24.2%
same,growth inhibition,[6]; at 100.0 µM,40%
same,growth inhibition,[7]; at 1.2 µM,-22%
same,growth inhibition,[7]; at 3.7 µM,-14%
same,growth inhibition,[7]; at 11.0 µM,-17%
same,growth inhibition,[7]; at 33.0 µM,10%
same,growth inhibition,[7]; at 100.0 µM,64%
same,growth inhibition,[8]; [16],-10%
same,growth inhibition,[8]; [17],38%
same,growth inhibition,[8]; at 50.0 µM,53.2%
same,growth inhibition,[9]; at 1.2 µM,6%
same,growth inhibition,[9]; at 3.7 µM,10%
same,growth inhibition,[9]; at 11.0 µM,-1%
same,growth inhibition,[9]; at 33.0 µM,7%
same,growth inhibition,[9]; at 100.0 µM,46%
same,growth inhibition,[10]; [16],-16%
same,growth inhibition,[10]; [17],14%
same,growth inhibition,[10]; at 50.0 µM,-4.5%
same,growth inhibition,[11]; at 1.2 µM,4%
same,growth inhibition,[11]; at 3.7 µM,5%
same,growth inhibition,[11]; [16],11%
same,growth inhibition,[11]; at 11.0 µM,-4%
same,growth inhibition,[11]; at 33.0 µM,14%
same,growth inhibition,[11]; [17],22%
same,growth inhibition,[11]; at 50.0 µM,80% (active)
same,growth inhibition,[11]; at 100.0 µM,34%
same,growth inhibition,[12]; at 1.2 µM,2%
same,growth inhibition,[12]; at 3.7 µM,-3%
same,growth inhibition,[12]; at 11.0 µM,-13%
same,growth inhibition,[12]; at 33.0 µM,-5%
same,growth inhibition,[12]; at 100.0 µM,66%
same,growth inhibition,[13]; at 1.2 µM,-7%
same,growth inhibition,[13]; at 3.7 µM,-12%
same,growth inhibition,[13]; at 11.0 µM,-6%
same,growth inhibition,[13]; at 33.0 µM,4%
same,growth inhibition,[13]; at 100.0 µM,66%
same,growth inhibition,[14]; at 1.2 µM,6%
same,growth inhibition,[14]; at 3.7 µM,0%
same,growth inhibition,[14]; at 11.0 µM,7%
same,growth inhibition,[14]; at 33.0 µM,19%
same,growth inhibition,[14]; at 100.0 µM,73% (active)
same,growth inhibition,[15]; [16],-5%
same,growth inhibition,[15]; [17],41%
same,growth inhibition,[15]; at 50.0 µM,42%
Cn1c(N)nc(-c2ccc(Cl)cc2)c1SSc1c(-c2ccc(Cl)cc2)nc(N)n1C,growth inhibition,[1]; at 1.2 µM,-5%
same,growth inhibition,[1]; at 3.7 µM,-2%
same,growth inhibition,[1]; at 11.0 µM,33%
same,growth inhibition,[1]; at 33.0 µM,88% (active)
same,growth inhibition,[1]; at 100.0 µM,98% (active)
same,growth inhibition,[2]; at 1.2 µM,2%
same,growth inhibition,[2]; at 3.7 µM,4%
same,growth inhibition,[2]; at 11.0 µM,16%
same,growth inhibition,[2]; at 33.0 µM,44%
same,growth inhibition,[2]; at 100.0 µM,94% (active)
same,growth inhibition,[3]; at 1.2 µM,-6%
same,growth inhibition,[3]; at 3.7 µM,9%
same,growth inhibition,[3]; at 11.0 µM,53%
same,growth inhibition,[3]; at 33.0 µM,84% (active)
same,growth inhibition,[3]; at 100.0 µM,97% (active)
same,growth inhibition,[4]; at 1.2 µM,-2%
same,growth inhibition,[4]; at 3.7 µM,0%
same,growth inhibition,[4]; at 11.0 µM,13%
same,growth inhibition,[4]; at 33.0 µM,71% (active)
same,growth inhibition,[4]; at 100.0 µM,98% (active)
same,growth inhibition,[5]; at 1.2 µM,-9%
same,growth inhibition,[5]; at 3.7 µM,-17%
same,growth inhibition,[5]; [16],-13%
same,growth inhibition,[5]; at 11.0 µM,6%
same,growth inhibition,[5]; at 33.0 µM,73% (active)
same,growth inhibition,[5]; [17],15%
same,growth inhibition,[5]; at 50.0 µM,95.5% (active)
same,growth inhibition,[5]; at 100.0 µM,97% (active)
same,growth inhibition,[6]; at 1.2 µM,-1%
same,growth inhibition,[6]; at 3.7 µM,3%
same,growth inhibition,[6]; [16],-15%
same,growth inhibition,[6]; at 11.0 µM,30%
same,growth inhibition,[6]; at 33.0 µM,75% (active)
same,growth inhibition,[6]; [17],13%
same,growth inhibition,[6]; at 50.0 µM,93.1% (active)
same,growth inhibition,[6]; at 100.0 µM,97% (active)
same,growth inhibition,[7]; at 1.2 µM,-1%
same,growth inhibition,[7]; at 3.7 µM,-1%
same,growth inhibition,[7]; at 11.0 µM,10%
same,growth inhibition,[7]; at 33.0 µM,53%
same,growth inhibition,[7]; at 100.0 µM,97% (active)
same,growth inhibition,[8]; [16],-12%
same,growth inhibition,[8]; [17],6%
same,growth inhibition,[8]; at 50.0 µM,94.8% (active)
same,growth inhibition,[9]; at 1.2 µM,-8%
same,growth inhibition,[9]; at 3.7 µM,-2%
same,growth inhibition,[9]; at 11.0 µM,5%
same,growth inhibition,[9]; at 33.0 µM,63%
same,growth inhibition,[9]; at 100.0 µM,97% (active)
same,growth inhibition,[10]; [16],37%
same,growth inhibition,[10]; [17],-3%
same,growth inhibition,[10]; at 50.0 µM,92% (active)
same,growth inhibition,[11]; at 1.2 µM,-4%
same,growth inhibition,[11]; at 3.7 µM,-2%
same,growth inhibition,[11]; [16],-4%
same,growth inhibition,[11]; at 11.0 µM,21%
same,growth inhibition,[11]; at 33.0 µM,82% (active)
same,growth inhibition,[11]; [17],93% (active)
same,growth inhibition,[11]; at 50.0 µM,94.9% (active)
same,growth inhibition,[11]; at 100.0 µM,97% (active)
same,growth inhibition,[12]; at 1.2 µM,-1%
same,growth inhibition,[12]; at 3.7 µM,1%
same,growth inhibition,[12]; at 11.0 µM,20%
same,growth inhibition,[12]; at 33.0 µM,71% (active)
same,growth inhibition,[12]; at 100.0 µM,99% (active)
same,growth inhibition,[13]; at 1.2 µM,0%
same,growth inhibition,[13]; at 3.7 µM,3%
same,growth inhibition,[13]; at 11.0 µM,23%
same,growth inhibition,[13]; at 33.0 µM,82% (active)
same,growth inhibition,[13]; at 100.0 µM,98% (active)
same,growth inhibition,[14]; at 1.2 µM,0%
same,growth inhibition,[14]; at 3.7 µM,6%
same,growth inhibition,[14]; at 11.0 µM,28%
same,growth inhibition,[14]; at 33.0 µM,85% (active)
same,growth inhibition,[14]; at 100.0 µM,98% (active)
same,growth inhibition,[15]; [16],-5%
same,growth inhibition,[15]; [17],24%
same,growth inhibition,[15]; at 50.0 µM,97.8% (active)
